# Where two headings read alike, the source gives them in different places.
# Columns and labels:
# [1] = test system: AURKA; details: read-out: apparent Kd, n = 1
# [2] = test system: CHEK1; details: read-out: apparent Kd, n = 1
substance,measurement,setting,value
Lestaurtinib,potency estimated from few doses,"[1]; compound concentrations:100 nM and 1000 nM (sheet 'Lestaurtinib' of Supplementary Table 1),run:Lestaurtinib_02802_R1,Plate:MR029",16.2 nM
same,potency estimated from few doses,"[1]; compound concentrations:100 nM and 1000 nM (sheet 'Lestaurtinib' of Supplementary Table 1),run:Lestaurtinib_02802_R2,Plate:MR029",15.9 nM
same,potency estimated from few doses,"[1]; compound concentrations:100 nM and 1000 nM (sheet 'Lestaurtinib' of Supplementary Table 1),run:Lestaurtinib_02802_R3,Plate:MR029",14.1 nM
same,potency estimated from few doses,"[1]; compound concentrations:100 nM and 1000 nM (sheet 'Lestaurtinib' of Supplementary Table 1),run:Lestaurtinib_02896_R1,Plate:MR030",15.4 nM
same,potency estimated from few doses,"[1]; compound concentrations:100 nM and 1000 nM (sheet 'Lestaurtinib' of Supplementary Table 1),run:Lestaurtinib_02896_R2,Plate:MR030",16.3 nM
same,potency estimated from few doses,"[1]; compound concentrations:100 nM and 1000 nM (sheet 'Lestaurtinib' of Supplementary Table 1),run:Lestaurtinib_02896_R3,Plate:MR030",16.2 nM
same,potency estimated from few doses,"[1]; compound concentrations:100 nM and 1000 nM (sheet 'Lestaurtinib' of Supplementary Table 1),run:Lestaurtinib_03172_R1,Plate:MR031",17 nM
same,potency estimated from few doses,"[1]; compound concentrations:100 nM and 1000 nM (sheet 'Lestaurtinib' of Supplementary Table 1),run:Lestaurtinib_03252_R1,Plate:MR032",16.3 nM
same,potency estimated from few doses,"[1]; compound concentrations:100 nM and 1000 nM (sheet 'Lestaurtinib' of Supplementary Table 1),run:Lestaurtinib_03260_R1,Plate:MR033",27.5 nM
same,potency estimated from few doses,"[1]; compound concentrations:100 nM and 1000 nM (sheet 'Lestaurtinib' of Supplementary Table 1),run:Lestaurtinib_03260_R3,Plate:MR033",22.2 nM
same,potency estimated from few doses,"[2]; compound concentrations:100 nM and 1000 nM (sheet 'Lestaurtinib' of Supplementary Table 1),run:Lestaurtinib_02339_R1,Plate:MR001",99.6 nM
same,potency estimated from few doses,"[2]; compound concentrations:100 nM and 1000 nM (sheet 'Lestaurtinib' of Supplementary Table 1),run:Lestaurtinib_02339_R2,Plate:MR001",72.8 nM
same,potency estimated from few doses,"[2]; compound concentrations:100 nM and 1000 nM (sheet 'Lestaurtinib' of Supplementary Table 1),run:Lestaurtinib_02339_R3,Plate:MR001",71.3 nM
same,potency estimated from few doses,"[2]; compound concentrations:100 nM and 1000 nM (sheet 'Lestaurtinib' of Supplementary Table 1),run:Lestaurtinib_02364_R1,Plate:MR002",67.1 nM
same,potency estimated from few doses,"[2]; compound concentrations:100 nM and 1000 nM (sheet 'Lestaurtinib' of Supplementary Table 1),run:Lestaurtinib_02364_R3,Plate:MR002",86.4 nM
same,potency estimated from few doses,"[2]; compound concentrations:100 nM and 1000 nM (sheet 'Lestaurtinib' of Supplementary Table 1),run:Lestaurtinib_02367_R2,Plate:MR003",78 nM
same,potency estimated from few doses,"[2]; compound concentrations:100 nM and 1000 nM (sheet 'Lestaurtinib' of Supplementary Table 1),run:Lestaurtinib_02381_R1,Plate:MR004",78.7 nM
same,potency estimated from few doses,"[2]; compound concentrations:100 nM and 1000 nM (sheet 'Lestaurtinib' of Supplementary Table 1),run:Lestaurtinib_02381_R3,Plate:MR004",61.8 nM
same,potency estimated from few doses,"[2]; compound concentrations:100 nM and 1000 nM (sheet 'Lestaurtinib' of Supplementary Table 1),run:Lestaurtinib_02407_R1,Plate:MR005",73.9 nM
same,potency estimated from few doses,"[2]; compound concentrations:100 nM and 1000 nM (sheet 'Lestaurtinib' of Supplementary Table 1),run:Lestaurtinib_02407_R2,Plate:MR005",71 nM
same,potency estimated from few doses,"[2]; compound concentrations:100 nM and 1000 nM (sheet 'Lestaurtinib' of Supplementary Table 1),run:Lestaurtinib_02422_R1,Plate:MR006",70.8 nM
same,potency estimated from few doses,"[2]; compound concentrations:100 nM and 1000 nM (sheet 'Lestaurtinib' of Supplementary Table 1),run:Lestaurtinib_02422_R2,Plate:MR006",31 nM
same,potency estimated from few doses,"[2]; compound concentrations:100 nM and 1000 nM (sheet 'Lestaurtinib' of Supplementary Table 1),run:Lestaurtinib_02422_R3,Plate:MR006",76.2 nM
same,potency estimated from few doses,"[2]; compound concentrations:100 nM and 1000 nM (sheet 'Lestaurtinib' of Supplementary Table 1),run:Lestaurtinib_02437_R2,Plate:MR007",67.9 nM
same,potency estimated from few doses,"[2]; compound concentrations:100 nM and 1000 nM (sheet 'Lestaurtinib' of Supplementary Table 1),run:Lestaurtinib_02437_R3,Plate:MR007",17.2 nM
same,potency estimated from few doses,"[2]; compound concentrations:100 nM and 1000 nM (sheet 'Lestaurtinib' of Supplementary Table 1),run:Lestaurtinib_02438_R2,Plate:MR008",88.5 nM
same,potency estimated from few doses,"[2]; compound concentrations:100 nM and 1000 nM (sheet 'Lestaurtinib' of Supplementary Table 1),run:Lestaurtinib_02438_R3,Plate:MR008",99.8 nM
same,potency estimated from few doses,"[2]; compound concentrations:100 nM and 1000 nM (sheet 'Lestaurtinib' of Supplementary Table 1),run:Lestaurtinib_02443_R2,Plate:MR009",94.3 nM
same,potency estimated from few doses,"[2]; compound concentrations:100 nM and 1000 nM (sheet 'Lestaurtinib' of Supplementary Table 1),run:Lestaurtinib_02473_R1,Plate:MR010",72.2 nM
same,potency estimated from few doses,"[2]; compound concentrations:100 nM and 1000 nM (sheet 'Lestaurtinib' of Supplementary Table 1),run:Lestaurtinib_02473_R2,Plate:MR010",70.2 nM
same,potency estimated from few doses,"[2]; compound concentrations:100 nM and 1000 nM (sheet 'Lestaurtinib' of Supplementary Table 1),run:Lestaurtinib_02482_R1,Plate:MR011",78 nM
same,potency estimated from few doses,"[2]; compound concentrations:100 nM and 1000 nM (sheet 'Lestaurtinib' of Supplementary Table 1),run:Lestaurtinib_02482_R3,Plate:MR011",92.6 nM
same,potency estimated from few doses,"[2]; compound concentrations:100 nM and 1000 nM (sheet 'Lestaurtinib' of Supplementary Table 1),run:Lestaurtinib_02487_R1,Plate:MR012",69.6 nM
same,potency estimated from few doses,"[2]; compound concentrations:100 nM and 1000 nM (sheet 'Lestaurtinib' of Supplementary Table 1),run:Lestaurtinib_02487_R2,Plate:MR012",86.9 nM
same,potency estimated from few doses,"[2]; compound concentrations:100 nM and 1000 nM (sheet 'Lestaurtinib' of Supplementary Table 1),run:Lestaurtinib_02487_R3,Plate:MR012",87.7 nM
same,potency estimated from few doses,"[2]; compound concentrations:100 nM and 1000 nM (sheet 'Lestaurtinib' of Supplementary Table 1),run:Lestaurtinib_02496_R1,Plate:MR013",92.6 nM
same,potency estimated from few doses,"[2]; compound concentrations:100 nM and 1000 nM (sheet 'Lestaurtinib' of Supplementary Table 1),run:Lestaurtinib_02496_R2,Plate:MR013",79.6 nM
same,potency estimated from few doses,"[2]; compound concentrations:100 nM and 1000 nM (sheet 'Lestaurtinib' of Supplementary Table 1),run:Lestaurtinib_02566_R1,Plate:MR014",88.2 nM
same,potency estimated from few doses,"[2]; compound concentrations:100 nM and 1000 nM (sheet 'Lestaurtinib' of Supplementary Table 1),run:Lestaurtinib_02566_R2,Plate:MR014",75.6 nM
same,potency estimated from few doses,"[2]; compound concentrations:100 nM and 1000 nM (sheet 'Lestaurtinib' of Supplementary Table 1),run:Lestaurtinib_02566_R3,Plate:MR014",66.8 nM
same,potency estimated from few doses,"[2]; compound concentrations:100 nM and 1000 nM (sheet 'Lestaurtinib' of Supplementary Table 1),run:Lestaurtinib_02572_R1,Plate:MR015",89.7 nM
same,potency estimated from few doses,"[2]; compound concentrations:100 nM and 1000 nM (sheet 'Lestaurtinib' of Supplementary Table 1),run:Lestaurtinib_02584_R1,Plate:MR017",76.9 nM
same,potency estimated from few doses,"[2]; compound concentrations:100 nM and 1000 nM (sheet 'Lestaurtinib' of Supplementary Table 1),run:Lestaurtinib_02584_R3,Plate:MR017",87.5 nM

# Reference: article PMC11062922 (Nature Chemical Biology, 2023)
